Compounds with a hit are over-represented: about 22% of the library has one in this group of screens.
LmPK inhibitor – qHTS Assay for Inhibitors of Leishmania Mexicana Pyruvate Kinase (LmPK). Q27686. purified LmPK, Kinase-Glo ATP luminescence, 1 h. Potency, µM (titrated, usually from 57.5 µM), for inactives: top-dose activity change, negative = inhibition, usual class: inhibitors. hit rate 0.37% among 290,000; also: potency is read from the fitted curve at half-maximal effect; % is scaled to controls: 0 for no effect and ±100 for the full control effect
Target sequence (Q27686 whole entry, looked up): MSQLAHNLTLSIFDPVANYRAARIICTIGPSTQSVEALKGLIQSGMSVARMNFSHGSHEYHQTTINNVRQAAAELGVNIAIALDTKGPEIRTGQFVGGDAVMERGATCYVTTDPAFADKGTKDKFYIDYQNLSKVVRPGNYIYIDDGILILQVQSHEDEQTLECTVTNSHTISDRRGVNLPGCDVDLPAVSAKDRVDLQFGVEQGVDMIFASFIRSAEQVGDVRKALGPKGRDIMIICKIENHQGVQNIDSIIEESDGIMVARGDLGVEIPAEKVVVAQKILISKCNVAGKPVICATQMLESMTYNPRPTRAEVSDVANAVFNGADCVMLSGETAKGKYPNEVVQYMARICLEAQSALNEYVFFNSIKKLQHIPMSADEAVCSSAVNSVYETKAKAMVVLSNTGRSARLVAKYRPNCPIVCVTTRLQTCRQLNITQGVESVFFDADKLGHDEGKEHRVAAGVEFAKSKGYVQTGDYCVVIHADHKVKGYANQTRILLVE
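Purified LmPK (0.1 nM) converted ADP (0.1 mM) to ATP with PEP (0.5 mM) in imidazole buffer pH 7.2 with KCl and MgCl2, 1 h at room temperature. ATP was read by Kinase-Glo luminescence; data normalized to uninhibited and no-enzyme controls.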
Pf growth 96h – Primary qHTS for delayed death inhibitors of the malarial parasite plastid, 96 hour incubation; P. falciparum luciferase reporter growth, 96 h; Potency, µM (titrated, usually from 28.7 µM), without a hit: at the top dose activity change, negative = inhibition, usual class: inhibitors; hit rate 6.9% among 320,000; AID 504834, 2011; also: potency is read from the fitted curve at half-maximal effect; % is scaled to controls: 0 for no effect and ±100 for the full control effect
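Erythrocytes infected with luciferase-expressing P. falciparum were dispensed at 2% hematocrit and 0.05% parasitemia (final), then incubated with compounds 96 hours at 37 C in 5% CO2. Luminescence after detection reagent addition reported growth.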
Shiga inhibitor – A qHTS for Small Molecule Inhibitors of Shiga Toxin; Vero cells, Shiga toxin protein synthesis inhibition reporter; hit rate 9.2% among 290,000; AID 2315, 2010; inhibition, % at 38.7 µM; in the data active = inhibition mostly above about 28%, no sharp cut-off; inactive = mostly below about 43%; also: 0% is about no effect
Pf growth 48h – Primary qHTS for delayed death inhibitors of the malarial parasite plastid, 48 hour incubation; P. falciparum luciferase growth in erythrocytes, 48 h; Potency, µM (series often up to 28.7 µM), for inactives: top-dose activity change, negative = inhibition, most hits filed as inhibitors; hit rate 5.9% among 310,000; also: potency is read from the fitted curve at half-maximal effect; % is scaled to controls: 0 for no effect and ±100 for the full control effect
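Parasite viability was followed by luminescence of a genomically integrated firefly luciferase. Cultures held 0.1% parasitemia at 2% hematocrit (final), incubated under 5% CO2 at 37 C.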
CHX counter – Cycloheximide Counterscreen for Small Molecule Inhibitors of Shiga Toxin. hit rate 12% among 300,000. max response, %. cell reporter, cycloheximide protein synthesis inhibition counterscreen; in the data active = max response mostly above about 13%, no sharp cut-off; inactive = mostly below about 14%; also: read at 38.3 µM for the half of the compounds with a filed dose; 0% is about no effect
Numbers without * were called inactive; i = inactive; ? = inconclusive; . = no result shown; [ ] = remark or other dose. Unless noted, calls follow the shape of the dose curve; as a rule, active = well fitted inhibition curve with a large enough effect; inconclusive = small, poorly fitted or top-dose-only effect, or another doubt; inactive = no such curve, though single readings can be large or run the other way.

SMILES	LmPK inhibitor	Pf growth 96h	Shiga inhibitor	Pf growth 48h	CHX counter
O=C(Nc1ccc(Br)cc1F)c1ccc2c(c1)OCCO2	-8%	4%	41	50%	21*
CCN(CC)S(=O)(=O)c1ccc(N2CCCC2)c(NC(=O)C2=COCCO2)c1	.	-20%	.	15%	.
COc1cc2c(cc1NC(=O)Nc1ccc(F)cc1)oc1ccccc12	2%	?	-8	-56%	-1
O=C(NCCc1ccccc1)c1ccc([N+](=O)[O-])cc1	-12%	?	56	403%	6
COc1cc2c(cc1NC(=O)Nc1ccc(C)cc1)oc1ccccc12	2%	-4%	28	.	19*
O=C(Nc1nccs1)c1ccc(COc2ccccc2Br)o1	1%	.	53*	?	41*
CC(C)n1cc(C(=O)NC2CC(C)(C)Cc3c2cnn3-c2ccccc2)cn1 (centres undefined)	1%	?	4	1%	10
CCO[C@H]1OC(C(=O)N2CCN(Cc3ccccc3)CC2)=C[C@@H](c2coc3ccccc3c2=O)[C@@H]1CCCO	0%	?	-18	?	-1
CN(Cc1nccn1C)C(=O)c1cc(COc2cccc(C(F)(F)F)c2)on1	-11%	9.3µM*	42*	-9%	37*
CC(O)CNc1nc2ccccc2n1CC(=O)NC12CC3CC(CC(C3)C1)C2 (centres undefined)	0%	0%	8	-14%	-2
CCc1nnc(NC(=O)C2Cc3ccccc3CN2S(=O)(=O)c2cccs2)s1 (centres undefined)	8%	6%[5.75 µM]	49*	?	43*
COc1cc(OC)cc(-c2nnc(NC(=O)c3ccc4c(c3)OCCO4)o2)c1	5%	?	-3	12%	13
COC(=O)/C=c1/s/c(=C(\C#N)C(=O)NCc2ccco2)n(-c2ccccc2)c1=O	2%	6.6µM*	-11	-11%	-7
CC(C)c1ccc(S(=O)(=O)NC2CCS(=O)(=O)C2)cc1 (centres undefined)	.	34%	.	7%	.
Cc1cccc(NC(=O)CSCC(=O)N2CCCc3ccccc32)c1	.	?	.	-13%	.
CCn1cc(C(=O)O)c(=O)c2cc(F)c(N3CCN(C(=S)NC(=O)c4cccc(F)c4)CC3)cc21	?	?	-7	10µM*	-1
CC(C)N(C(=O)COC(=O)c1ccc(Cl)s1)c1ccccc1	.	?	.	-5%	.
CCCCCCCCCCCCCC[C@@H](O)[C@@H](O)[C@@H](N)CO	.	.	-18	.	4
N#Cc1c(-c2ccc(F)cc2)ccnc1N1CCOCC1	1%	?	27	?	19*
O=C(NCCCN1CCOCC1)c1ccc2c(c1)N(Cc1ccccc1F)C(=O)c1ccccc1S2=O (centres undefined)	-4%	15µM*	-8	-24%	-8
O=C(c1ccc(O)cc1)c1ccc(O)cc1O	4%	45%	-3	11%	2
O=[N+]([O-])c1ccc(-c2ccc(/C=N/Nc3nc(NCc4ccccc4)nc(N4CCOCC4)n3)o2)cc1	-3%	?	37	1.5µM*	9
O=[N+]([O-])c1ccc(-[n+]2nc(-c3ccccc3)nn2-c2ccccc2)cc1	-6%	17%	-6	?	-2
COC(=O)C1=C(C)N(Cc2ccccc2)C(=NCCCCO)N[C@H]1CCc1ccccc1	-7%	3.7µM*	-3	?	-3
COc1ccccc1C(=O)Nc1ccnn1C1CCN(C(=O)c2cnsn2)CC1	-7%	?	18	1%	17
SMILES	LmPK inhibitor	Pf growth 96h	Shiga inhibitor	Pf growth 48h	CHX counter
N#Cc1c(N)n(CCc2ccc(F)cc2)c2nc3ccccc3nc12	8%	0.33µM*	-2	.	-3
CCCCC(C)/C=C(C)/C=C(\C)C(=O)NC1=CC(O)(/C=C/C=C/C=C/C(=O)NC2=C(O)CCC2=O)C2OC2C1=O (centres undefined)	.	.	-4	.	-6
O=C(Nc1ccc(N2CCN(C(=O)c3ccccc3)CC2)cc1)c1ccc2c(c1)OCCO2	-7%	?	62*	?	55*
OCCCNc1ncnc2scc(-c3ccc(Cl)cc3)c12	2%	-18%	-15	-21%	-1
CCn1c(=O)c2ccccc2n(Cc2ccccc2C)c1=O	-7%	19%	-10	-2%	-1
CCCN(CC(=O)Nc1ccccc1C)C(=O)c1ccc(N2CCCC2=O)cc1	.	?	.	-7%	.
CN(CC(=O)Nc1n[nH]c(=S)s1)S(=O)(=O)c1cccc2cccnc12	1%	5.2µM*	-7	-5%	-5
COc1ccc(CCNC(=O)c2nonc2N)cc1	-2%	151%	46*	93%	21*
CS(=O)(=O)Nc1ccc(C(=O)NCCC2=CCCCC2)cc1	1%	.	144*	61%	55*
NCCC1CCCC(CCN)N1 (centres undefined)	.	26%	.	-1%	.
CC(=O)c1ccc(N=Nc2ccc(N)cc2)cc1	-23%	i	56*	152%	28*
CCc1cc(C(=O)N2CCCC(Nc3ccc(F)c(F)c3)C2)n(C)n1 (centres undefined)	7%	?	-9	17%	-3
CC(C)=CCC/C(C)=C/CO	.	10%	.	4%	.
Fc1ccc(CSc2nc3ccccc3[nH]2)cc1	22µM*	.	132*	120%	49*
Cc1cccc(C)c1N=C1SC(CC(=O)Nc2c(C)cccc2C)C(=O)N1CCc1ccccn1 (centres undefined)	4%	9.3µM*	-8	9.3µM*	-2
O=[N+]([O-])c1cccc(-c2ccc(CN3CCCCC3)o2)c1	3%	5%	.	6%	3
Cc1ccc(NC(=O)c2cc(-c3ccc(F)cc3)on2)cc1C	-2%	?	35	22%	20*
O=C(NCCN1CCCC1)C1CCC(=O)N(CCCN2CCOCC2)C1 (centres undefined)	-10%	?	-15	9%	-3
COc1cc(CN2CCNC(=O)C2CC(=O)NC2CCCC2)cc(OC)c1 (centres undefined)	5%	30%	-3	-25%	9
CCOc1cc(C(N)=O)cc(Br)c1OCc1ccccc1	1%	50%	-2	-7%	-1
O=C(NCc1cccnc1)c1ccccc1-c1ccccc1	-3%	-22%	13	7%	1
Cc1cc(/C=N/O)c(C)n1-c1ccccc1	2%	6%	1	?	9
CCN1C(=O)[C@@H]2[C@@H](c3ccc(-c4ccc(C(C)=O)cc4)c(OC)c3)N3CCCC[C@@]3(C(=O)OC)[C@@H]2C1=O	.	9.3µM*	.	2.9µM*	.
Cc1ccc(N2CCN(S(=O)(=O)c3ccc(Cl)s3)CC2C)cc1 (centres undefined)	-3%	?	22*	?	15*
Cn1c(N)c(C(=O)COC(=O)c2ccc3c(c2)C(=O)N(c2ccc(Cl)cc2)C3=O)c(=O)n(C)c1=O	1%	17%	-13	3%	-2

High-throughput results as filed in PubChem.
